# From PubChem
# PHOSPHO1 block: PHOSPHO1 (human) inhibition | Q8TCT1 | recombinant PHOSPHO1, absorbance phosphatase assay | inhibition, % at 13.3 µM | 1.1% of 290,000 active | AID 1565; in the data active = inhibition above about 60%
# Target sequence (Q8TCT1 whole entry, looked up): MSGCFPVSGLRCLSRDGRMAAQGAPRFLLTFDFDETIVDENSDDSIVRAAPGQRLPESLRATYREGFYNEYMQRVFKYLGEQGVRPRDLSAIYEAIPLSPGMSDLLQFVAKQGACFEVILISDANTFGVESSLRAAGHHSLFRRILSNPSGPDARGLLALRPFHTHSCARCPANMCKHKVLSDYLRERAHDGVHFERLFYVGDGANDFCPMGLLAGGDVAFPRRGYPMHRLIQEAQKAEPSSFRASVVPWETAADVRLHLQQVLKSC
# ALR H2O2 inh: inhibitors of human sulfhydryl oxidase ALR. P55789. 3.8% of 290,000 active. purified ALR, DTT oxidation, H2O2 HRP-luminol luminescence. AID 485317. inhibition, % (no concentration beside the values);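 active = mean replicate inhibition above about 79%, with every replicate also reaching it, limit read from the data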
# A3G deaminase: inhibitors of human APOBEC3G DNA deaminase; Q9HC16; recombinant A3G, ssDNA deamination FAM/TAMRA fluorescence; AID 493012; 0.28% of 330,000 active; inhibition, % at 20 µM;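 active = inhibition of at least 40% at 20 µM, with no more than 30% in the related APOBEC3A deaminase screen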;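 note: plate controls were DMSO wells with A3G for no effect and wells lacking A3G enzyme for full effect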
# Target sequence (Q9HC16 whole entry, looked up): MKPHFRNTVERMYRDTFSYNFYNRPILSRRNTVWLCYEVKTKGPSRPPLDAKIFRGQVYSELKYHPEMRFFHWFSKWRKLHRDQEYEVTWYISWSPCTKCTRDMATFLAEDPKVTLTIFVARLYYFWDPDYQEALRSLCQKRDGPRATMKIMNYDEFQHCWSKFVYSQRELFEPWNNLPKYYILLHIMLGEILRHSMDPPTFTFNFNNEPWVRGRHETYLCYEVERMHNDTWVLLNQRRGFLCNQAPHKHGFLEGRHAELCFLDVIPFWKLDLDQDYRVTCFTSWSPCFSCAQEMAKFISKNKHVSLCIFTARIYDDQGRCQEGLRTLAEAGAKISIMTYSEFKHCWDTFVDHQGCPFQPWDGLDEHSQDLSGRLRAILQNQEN
# aDG glyco up: increases alpha dystroglycan glycosylation; Pro5-aDG cells, alpha-DG glycosylation AlphaScreen (IIH6); 0% Pro5, 100% B10-LARGE cell signal; activation, % at 10 µM; 0.22% of 360,000 active; AID 624168;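 active = activation of at least 8% versus controls, or a plate z-score of at least 8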;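 note: Pro5 are CHO cells carrying HIG-tagged alpha-DG that lacks glycosylation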
# A3A deaminase: human APOBEC3A DNA deaminase inhibition | P31941 | inhibition, % at 20 µM | 0.41% of 330,000 active | recombinant A3A, FAM/TAMRA ssDNA deamination fluorescence;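 active = at least 40% inhibition at 20 µM here, with at most 30% in a related deaminase screen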;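 note: plate controls were A3A with DMSO for no effect and wells lacking A3A enzyme for full effect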
# rCAG binder: binds r(CAG) RNA repeats | 1.3% of 370,000 active | inhibition, % at 3 µM | r(CAG) RNA repeat, TO-PRO-1 dye displacement fluorescence;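 active = inhibition above the plate cutoff, the mean of all test compounds on that plate plus 3 SD, cut at about 35% in these data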;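 note: 0% = DMSO alone and 100% = 100 µM mitoxantrone as full dye displacement; higher means more dye released from RNA so lower well fluorescence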
# rCAG bind conf: r(CAG) RNA repeat binding, confirmation. shares compounds with rCAG binder. TO-PRO-1 dye displacement fluorescence. inhibition, % at 3 µM. 70% of 4,300 active. AID 652065;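 active = inhibition above a per-plate cutoff, the mean inhibition of sample wells plus 3 SD, cut at about 35% in these data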;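 note: loss of TO-PRO-1 fluorescence as compound displaces dye from 1x1 AA loop RNA; 0% = DMSO only wells and 100% = 100 µM mitoxantrone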
# dCAG dye counter: counter-screen for rCAG RNA binders: DNA CAG dye complex inhibitors | 94% of 4,300 active | inhibition, % at 3 µM | d(CAG) DNA oligo TO-PRO-1 dye displacement, fluorescence | shares compounds with rCAG binder;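 active = inhibition above its plate's cutoff, the mean test-well inhibition plus 3 SD, cut at about 4.8% in these data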;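 note: 0% = DNA dye mix with DMSO and 100% = 100 µM mitoxantrone; hits displace the dye from DNA and so lower well fluorescence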
# dCAG dye DR: disrupts DNA CAG TO-PRO-1 complex in dose response. shares compounds with rCAG binder. DNA CAG/GTC duplex TO-PRO-1 dye displacement fluorescence. IC50, µM. 20% of 250 active. AID 686960; in the data active = IC50 below about 10 µM
# Numbers without * were called inactive; i = inactive; / = not tested or not shown. In the library only some 5.4% were active in any assay of this set; here they are far more common.
SMILES,PHOSPHO1 block,ALR H2O2 inh,A3G deaminase,aDG glyco up,A3A deaminase,rCAG binder,rCAG bind conf,dCAG dye counter,others
CCN1CCN(C(=S)Nc2ccc(Cl)c(Cl)c2)CC1,4,3,0,0,0,-1,/,/,
Cc1ccc(NC(=O)Nc2nc(-c3ccc(C)s3)cs2)cc1,4,8,0,1,0,52*,17,21*,
Cc1ccc(S(=O)(=O)N2[C@@H](c3ccc(F)cc3)C(C(=O)O)=CC[C@H]2c2cccs2)cc1,/,6,0,0,1,43*,37*,9.9*,
COc1ccccc1C(=O)NCCC(=O)NCCOc1ccccc1,-58,5,-5,0,-2,-6,/,/,
N=C1C2=C3Sc4ccccc4N3CCCC2=NN1c1cccc(S(=O)(=O)O)c1,2,/,-1,0,8,38*,47*,11*,
C=CCOc1cccc(C2C(C(=O)c3cc4ccccc4o3)=C(O)C(=O)N2c2cc(C)on2)c1 (configuration not stated),12,-12,-6,0,-5,66*,76*,40*,
COC(=O)C1CN(Cc2cn(Cc3ccc(Cl)cc3)nn2)CCS(=O)(=O)N1Cc1ccccc1 (configuration not stated),/,/,/,/,/,3,/,/,
O=[N+]([O-])c1cccc(OCCCN2CCC(C(O)(c3ccccc3)c3ccccc3)CC2)c1,/,/,/,/,/,5,/,/,
COC(=O)Cc1nnn2c1[C@H](C)[C@H](C(C)(C)C)OCC2,/,/,/,/,/,2,/,/,
Nc1[nH]c2cc([N+](=O)[O-])ccc2c1-c1ccccn1,6,92*,0,0,-7,41*,18,19*,
O=C1c2ccccc2C(=O)N1c1ncc(Cc2ccc(Cl)cc2)s1,-14,/,/,0,/,42*,12,2,
C/C(=N\Nc1nc2ccccc2s1)c1ccc(Br)s1,11,-1,-10,0,-1,35*,17,8.7*,
COc1cc(N2C(=O)C=CC2=O)ccc1N1C(=O)C=CC1=O,/,/,/,-1,/,8,/,/,
c1coc(-c2ccc3nncn3c2)c1,/,/,/,0,/,47*,46*,18*,dCAG dye DR=i
Cc1cccc(N2C(=O)CC(Sc3ncn[nH]3)C2=O)c1 (configuration not stated),7,2,29,-1,-5,11,/,/,
CCCC(=O)OCC(=O)Nc1cc([N+](=O)[O-])ccc1OC,13,-5,-5,0,-2,-3,/,/,
COC(=O)[C@]12C[C@H](CC(=O)NCc3ccc(OC)c(OC)c3)C(=O)N(Cc3ccc(Cl)cc3Cl)C1=C[C@H](C(C)C)O[C@@H]2C1CC1,/,/,/,/,/,4,/,/,
C/C(C/C(C)=C1/SC(=S)NC1=O)=C1\SC(=S)NC1=O,9,/,/,0,/,66*,50*,16*,
COc1ccc(C=NNC(=O)Cc2cc(=O)[nH][nH]2)c(OC)c1,/,/,/,/,/,15,/,/,
CS(=O)(=O)C1=NSC2=NC(=O)/C(=C\c3cccn3-c3ccccc3Cl)C(=N)N21,-1,26,6,0,4,83*,77*,39*,
CCCCC(=O)Nc1ccc(C)c(S(=O)(=O)N2CCCCCC2)c1,/,-1,-5,0,-3,-2,/,/,
COc1ccc(S(=O)(=O)N(C(C)=O)c2ccc3oc(=O)sc3c2)cc1,34,/,-1,0,-2,44*,10,6.0*,
CC(C(=O)Nc1nc(-c2ccc(F)c(F)c2)cs1)N1C(=O)C2CC=CCC2C1=O (configuration not stated),/,0,-6,0,-4,8,/,/,
Cc1ccc(-c2c3c(nc4sc(C(N)=O)c(N)c24)CCCC3)o1,-8,/,-5,0,1,10,/,/,
COC(=O)[C@]12C[C@H](CC(=O)N3CCOCC3)C(=O)N(CCc3ccc(OC)c(OC)c3)C1=C[C@H](C(C)(C)C)O[C@@H]2C,/,/,/,/,/,0,/,/,
SMILES,PHOSPHO1 block,ALR H2O2 inh,A3G deaminase,aDG glyco up,A3A deaminase,rCAG binder,rCAG bind conf,dCAG dye counter,others
CN(C)S(=O)(=O)c1cccc(C(=O)Nc2cc3c(cc2C(=O)O)OCCCO3)c1,33,7,-7,0,-4,39*,29,5.2*,
O=c1c2ccccc2nc(N/N=C/c2c(O)ccc3ccccc23)n1O,66*,-9,-8,0,1,35*,71*,30*,
O=C(/C=C/c1ccccc1)NC(=S)Nc1ccc(N2CCOCC2)cc1,40,-11,-1,0,-2,2,/,/,
Cc1ccc(/C=C2\SC(=S)N(C(Cc3ccccc3)C(=O)O)C2=O)cc1 (configuration not stated),0,-35,-9,0,-3,42*,80*,37*,
C=C(C)C(=O)Nc1ccc(OC(F)(F)C(F)F)c(NC(=O)C(=C)C)c1,-3,-13,11,0,7,44*,0,-2,
Fc1cccc2sc(Nc3nc4cc5c(cc4s3)OCO5)nc12,6,4,-10,1,2,67*,54*,33*,
Oc1ccccc1C=NC(c1ccccc1)C(O)c1ccccc1 (configuration not stated),5,-23,-5,0,-3,0,/,/,
CC(C)N1CCCCC(NC(=O)c2c(F)cccc2F)C1=O (configuration not stated),/,/,/,/,/,0,/,/,
CCOC(=O)c1sc(NC(=O)Nc2ccc(Cl)cc2)nc1C,38,-11,-1,1,2,36*,36*,25*,
O=C(O)[C@H]1Cc2ccccc2CN1S(=O)(=O)c1ccc(F)cc1,20,/,-2,0,0,-1,/,/,
O=[N+]([O-])c1cccc(/C=N/n2cnnc2)c1O,11,-40,-6,0,4,13,/,/,
NC(=O)[C@@H]1CCCN1C(=O)[C@@H](Cc1ccccc1)NC(=O)[C@H]1O[C@@H](n2ccc(N)nc2=O)[C@H](O)[C@@H]1O,/,/,/,/,/,2,/,/,
COc1cc(/C=C2\SC(=S)N(CCCCC(=O)O)C2=O)ccc1OS(=O)(=O)c1ccc(C)cc1,/,-16,1,6.9*,0,79*,80*,44*,
Fc1ccc(N=Cc2ccc[nH]2)cc1,2,-6,-9,0,-4,-1,/,/,
